These results are taken from PubChem BioAssay AID651820 (National Center for Advancing Translational Sciences (NCATS), 2012).

Out of some 340,000 compounds screened, about 12,000 (3.5%) were called active. Where a call stands in place of a potency, no number is given. Not shown: some 18% with an inconclusive outcome. Only a selection was taken, and actives are over-represented in it overall. Values without a mark were called inactive. The call rests on the fitted dose curve; in most records, active means well fitted inhibition curve with a large enough effect; inconclusive means small, poorly fitted or top-dose-only effect, or another doubt; inactive means no such curve, though single readings can be large or run the other way.
Potency means the concentration at half of the fitted maximal effect.

The nature of this experiment: qHTS Assay for Inhibitors of Hepatitis C Virus (HCV). Conditions: Huh7.5.1 HCVcc-Cre infection, luciferase reporter, 44 h; series mostly up to 41.8 µM. Summed up: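 Infectious HCV cell culture screen: compound-treated cells (1,000/well, pre-plated 4 h) are infected with HCVcc-Cre at roughly 0.5 moi and grown 44 h. Infection is quantified by luciferase signal after 15 min substrate incubation at room temperature.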
(In general: qHTS replaces the single test concentration by a dilution series.)
For `CN1CCc2c(sc3c2c(NCc2ccco2)nc2nnnn23)C1`, the Potency was 10 µM (active).
For the compound `COC(=O)c1ccc(COc2ccc(/C=C/C(=O)c3ccc(OC)c(CSCC(=O)O)c3)cc2OC)cc1`, the Potency entry is “inactive”.
The same measure, in the same setting: to `CC1(C)O[C@@H]2[C@H](O1)[C@@H](COS(=O)(=O)O)O[C@H]2n1cnc2c(=O)[nH]cnc21` belongs “inactive”; to `COc1cc(/C=C/C(=O)OCC(=O)NC2CC2)cc(OC)c1OC`, “inactive”.
Take `O=C(NCc1cccnc1)c1cc(S(=O)(=O)N2CCOCC2)c(Cl)cc1Cl`: the Potency result is “inactive”.
Still for that read-out and setting: then `O=C(CN1C(=O)NC(Cc2c[nH]c3ccccc23)C1=O)Nc1ccccc1C(F)(F)F` (stereo not given), with “inactive”; and `CON(C)S(=O)(=O)c1ccc2c(c1)NC(=O)C1CCCN21` (stereo not given), with 8.91 µM (active).
Still for that read-out and setting: then `CCS(=O)(=O)NCCc1ccc(OC)c(OC)c1`, with “inactive”; and `COCCN(CCOC)S(=O)(=O)NC[C@H]1O[C@@H](n2cnc3c(N)ncnc32)[C@H](O)[C@@H]1O`, with “inactive”.
Still for that read-out and setting: to `CCN1C(=O)N[C@@H](c2ccccc2)C(C(=O)OC)=C1C` belongs “inactive”; to `Cc1ccc(S(=O)(=O)N2CCCCC2)cc1NC(=O)[C@@H]1CCCN1C(=O)c1cccs1`, “inactive”.
Regarding `CC(OC(=O)C1CC(=O)N(Cc2ccccc2)C1)C(=O)Nc1ccccc1[N+](=O)[O-]` (stereo not given), the Potency entry was “inactive”.
Same read-out and setting: then `CCOc1cccc(/C=C/c2ccc3ccccc3n2)c1OC(C)=O`, with 11.2 µM (active); and `O=C(OCc1nnc(-c2ccccc2)o1)c1cc(=O)[nH]c2ccccc12`, with “inactive”; and `COc1ccc(-c2nc(CCNC(=O)c3ccc(Br)o3)cs2)cc1`, with 10 µM (active).
As to `CCS(=O)(=O)N1CCCC(C(=O)NCc2ccc(C)cc2)C1` (stereo not given), the Potency entry was “inactive”.
The same measure, in the same setting: to `Nc1ncnc2c1cnn2C1CC(O)C(CO)O1` (stereo not given) belongs “inactive”; to `COc1ccc(-c2nn(-c3ccccc3)cc2/C=N/Nc2ccccn2)cc1OC`, 10 µM (active).
On to `CCCCCCCN=C(C)c1ccccc1O`, for which the Potency entry is “inactive”.
On the same count and under the same terms, to `Cc1cccc(OCC(O)Cn2c(=N)n(CCN3CCOCC3)c3ccccc32)c1` (stereo not given) belongs “inactive”; to `CC(NC(=O)c1ccc(N2CCNCC2)c([N+](=O)[O-])c1)C12CC3CC(CC(C3)C1)C2` (stereo not given), “inactive”; to `O=C(Nc1ccc(Cl)cn1)c1cnn2cccnc12`, “inactive”.
Still for that read-out and setting: then `COc1ccc(N2CCN(C(=O)CCNC(=O)c3ccc(Br)cc3)CC2)cc1`, with “inactive”.
The same measure, in the same setting: then `Cn1c(=O)c2c(nc(NCc3ccccc3)n2CC(N)=O)n(C)c1=O`, with “inactive”.
On to `CC(=O)OC1CCC2(C)C(=CCC3C4CC(=O)N(O)C(=O)C4(C)CCC32)C1` (stereo not given), for which the Potency entry is “inactive”.
The same measure, in the same setting: then `CC1=C(C(N)=O)C(c2ccc(Br)cc2)n2ncnc2N1` (stereo not given), with “inactive”.
On the same count and under the same terms, then `Cc1cn(C2CC(O)C(CO)O2)c(=O)n(CCCc2ccccc2)c1=O` (stereo not given), with “inactive”; and `CN1CCN(c2ccc(NC(=O)c3ccccc3)cc2)CC1`, with “inactive”; and `NC(N)=N/N=C/c1ccc(OCc2ccc(Cl)cc2Cl)cc1`, with 11.2 µM (active).
In the case of `COc1cc(C(=O)Nc2nccs2)cc(OC)c1OC`, the Potency was 14.1 µM (active).
Same read-out and setting: to `O=C(CSc1ncnc2sccc12)NC1CCS(=O)(=O)C1` (stereo not given) belongs “inactive”; to `CCOC(=O)CCCCCC(=O)Nc1ccc2c(c1)CC(=O)N([C@@H](C)CO)C[C@H](C)[C@@H](CN(C)Cc1ccccc1)O2`, “inactive”.
The same measure, in the same setting: to `CCN(CC(=O)Nc1c(F)cccc1F)C(=O)CN1c2cccc3cccc(c23)S1(=O)=O` belongs “inactive”; to `CCOc1ccc(-c2cc(C)[n+](CCN(CC)CC)c(-c3ccc(OCC)cc3)c2)cc1`, 11.2 µM (active); to `CCc1ccc(-c2nn(-c3ccccc3C)cc2C(=O)N2CCN(C3CCS(=O)(=O)C3)CC2)cc1` (stereo not given), “inactive”.
Consider `Cc1cccc(N(Cc2ccccc2)C(=O)c2cc(S(=O)(=O)N3CCOCC3)ccc2F)c1`, for which the Potency entry is “inactive”.
Same read-out and setting: then `COc1ccc(-n2c(C)cc(C(=O)CSc3nnc(-c4cccs4)o3)c2C)cc1`, with 11.2 µM (active); and `Cc1c(Cc2ccccc2)c(=O)oc2cc(OCC(N)=O)ccc12`, with “inactive”.
The same measure, in the same setting: then `O=C1COc2ccc(C(=O)COC(=O)c3ccccc3Cl)cc2N1`, with “inactive”; and `CC(C)(C)c1ccc(OC2=CS(=O)(=O)c3ccccc32)cc1`, with “inactive”.
Same read-out and setting: then `Cc1cc(Cl)ccc1OCCCC(=O)NCc1ccncc1`, with “inactive”; and `COc1cccc(Nc2nc(N)c([N+](=O)[O-])c(NCc3ccco3)n2)c1`, with 10 µM (active).
Turning to `O=C(NCCS(=O)(=O)NCc1ccc(F)cc1)c1ccccc1`, the activity change, negative = inhibition was -2.73% [at 8.37 µM].
Consider `COc1ccc(CNC(=O)C2(CC3CC(c4ccccc4)=NO3)CCN(C(=O)c3cccc(O)c3)CC2)cc1` (stereo not given), for which the activity change, negative = inhibition was -11.6% [at 8.37 µM].
As to `Cn1c(CNC(=O)c2ccco2)nnc1SCC(=O)N1CCN(c2ccccc2)CC1`, the Potency entry is “inactive”.
On the same count and under the same terms, then `O=C(Nc1cccc(Cl)c1)C1CCCN(c2cnccn2)C1` (stereo not given), with “inactive”; and `Cc1cc(C)c(C)c(S(=O)(=O)Nc2cccnc2)c1C`, with “inactive”; and `O=S(=O)(NC1CC1)c1ccc2c3c(cccc13)CC2`, with “inactive”.
With `Cc1c(-c2cccc(Cl)c2)nc2ccccc2c1C(=O)OCC(=O)N(C)C1CCS(=O)(=O)C1` (stereo not given), the Potency is 3.55 µM (active).
On the same count and under the same terms, then `Cc1ccc(S(=O)(=O)Nc2ccc(F)c(S(=O)(=O)N3CCOCC3)c2)cc1`, with “inactive”; and `Cc1ccc2nc(S(=O)(=O)O)[nH]c2c1`, with “inactive”; and `CCCCCCCCCCCCN1[C@@H](CC(C)=O)c2cc(F)cc(F)c2S1(=O)=O`, with “inactive”.
Same read-out and setting: to `CC(C)c1ccc(/C=C/C(=O)NCCCN2CCOCC2)cc1` belongs “inactive”.
Still for that read-out and setting: to `CN(C)c1ccc(/C=N/Nc2cc(N3CCOCC3)nc(N3CCOCC3)n2)cc1` belongs 3.98 µM (active); to `CC(C)(C)c1nc(NCC2CCCO2)c2nnn(Cc3ccccc3)c2n1` (stereo not given), “inactive”; to `CCCN(CC(=O)Nc1ccccc1OC)C(=O)CCC(=O)c1ccc(F)cc1`, “inactive”.
As to `Cc1cc(C)cc(NC(=O)C(c2ccccc2)N2CCN(CC(=O)N3CCCC3)CC2)c1` (stereo not given), the Potency result is “inactive”.
On the same count and under the same terms, to `O=C(NCc1ccncc1)C(=O)NCc1ccco1` belongs “inactive”; to `O=C(O)c1ccc(Cn2cnc3c(=S)nc[nH]c32)cc1`, “inactive”; to `Cc1noc(C)c1CSCC(=O)Nc1ccc(Br)cc1Cl`, “inactive”.
As for `COc1ccc(NC(=O)CN(C)C(=O)c2cc(-c3ccc(C)o3)nc3ccccc23)cc1`, the Potency entry was “inactive”.
As to `CC(C)OCCCNc1ncnc2c1[nH]c1ccc(F)cc12`, the Potency was 12.6 µM (active).
On the same count and under the same terms, then `CCOc1ccc(-c2nc(N)ncc2-c2ccccc2OC)c(O)c1`, with “inactive”.
The same measure, in the same setting: to `COC(=O)Cc1ccc(OCC(=O)NC2CCCC2)cc1` belongs “inactive”; to `Oc1ccc(-c2nnc(Nc3ccccc3)c3ccccc23)cc1`, “inactive”.
Consider `CCN(CC)C(=O)[C@H]1C[C@H](CC(=O)NCC23CC4CC(CC(C4)C2)C3)C(=O)N2CCc3c([nH]c4cc(CCC(=O)N(C)C)ccc34)[C@]12C`, for which the activity change, negative = inhibition was -5.73% [at 8.37 µM].
Take `Cc1cc(C)cc(NC(=O)CN2C(=O)c3ccccc3C2=O)c1`: the Potency result is “inactive”.
On the same count and under the same terms, to `Cc1cc([N+](=O)[O-])c(=O)[nH]c1C` belongs “inactive”; to `O=C(/C=C/c1ccc(F)cc1)Nc1cccc(S(=O)(=O)Nc2cccc(C(F)(F)F)c2)c1`, “inactive”.
The same measure, in the same setting: to `CCc1cc2c(SCC(=O)Nc3ncc(Cl)c(C)c3Cl)ncnc2s1` belongs “inactive”; to `CC(=O)NC12CC3CC(C1)CC(C(=O)N1CCN(S(=O)(=O)c4cccs4)CC1)(C3)C2`, “inactive”.
Still for that read-out and setting: then `COCC(C)NCc1cc(Br)ccc1OC` (stereo not given), with “inactive”.
In the case of `CC(=O)c1cccc(-c2ccc(CN3C(CC(C)C)C(=O)N(Cc4cn(CC5CCCCC5)nn4)CCS3(=O)=O)cc2)c1` (stereo not given), the activity change, negative = inhibition was -21% [at 8.37 µM].
`COc1ccc(OC)c(NC(=O)COC(=O)Cc2ccsc2)c1`: the Potency result was “inactive”.
Still for that read-out and setting: to `Cc1cccc(-n2ncc(Cl)c(Cl)c2=O)c1` belongs 11.2 µM (active); to `Cc1cccc(NC(=O)Nc2cccc(Oc3c(F)c(F)c(F)c(F)c3F)c2)c1`, 11.2 µM (active); to `COc1ccc([C@H]2CC(=O)C=C(/C=C/c3ccc(Cl)cc3)C2)cc1`, “inactive”.
On the same count and under the same terms, to `CCOc1ccc(N2C(=O)CSC2=NC#N)cc1` belongs “inactive”.
On the same count and under the same terms, to `CCCCn1c(N)c(N(CC(C)C)C(=O)C2CSC3(C)CCC(=O)N23)c(=O)[nH]c1=O` (stereo not given) belongs “inactive”.
For the compound `Cn1c(=N)n(CC(O)c2cccs2)c2ccccc21` (stereo not given), the Potency result is “inactive”.
The same measure, in the same setting: then `Cn1cc(/C=C/c2nc3ccccc3c(=O)n2-c2cccc([N+](=O)[O-])c2)c2ccccc21`, with “inactive”.
Take `CCOc1cc(C(=O)Nc2ccc(S(=O)(=O)Nc3cnc4ccccc4n3)cc2)cc(OCC)c1OCC`: the Potency result was “inactive”.
Same read-out and setting: to `CCN(CC(=O)Nc1ccccc1C(F)(F)F)C(=O)C1CCN(C(=O)Nc2ccccc2)CC1` belongs “inactive”; to `COc1ccc2c(c1)C(=O)CC(c1ccccc1)O2` (stereo not given), “inactive”.
Regarding `O=C(CN1C(=O)C2C3CCC(C3)C2C1=O)Oc1ccc2ccccc2c1` (stereo not given), the Potency result is “inactive”.
On the same count and under the same terms, to `O=C1NC(Cc2ccc(O)cc2)c2nc3ccc(Cl)cc3c(=O)n2-c2ccccc21` (stereo not given) belongs “inactive”.
The same measure, in the same setting: then `CC[n+]1cc(C)ccc1/C=C/c1ccc(N(C)C)cc1`, with 5.62 µM (active); and `Nc1ccc2[nH]c(=S)sc2c1`, with “inactive”; and `CCCn1c(N)c(N(CCOC)C(=O)C2CCCC2)c(=O)[nH]c1=O`, with “inactive”.
For `COCCn1c(SC(C)C(=O)NC2CC2)nnc1-c1cccc(C)c1` (stereo not given), the Potency entry was “inactive”.
Regarding `COc1cc(OC)cc(C(=O)NCC(=O)OCc2csc(-c3ccccc3)n2)c1`, the Potency result was “inactive”.
As to `CCCCn1c(N)c(N(CC(C)C)C(=O)c2cnc(C)cn2)c(=O)[nH]c1=O`, the Potency result is “inactive”.
Take `O=C(NCCc1ccc(F)cc1)c1ccc2nccnc2c1`: the Potency entry was “inactive”.
Still for that read-out and setting: to `CC(OC(=O)c1c(F)cccc1F)C(=O)NCCC1=CCCCC1` (stereo not given) belongs “inactive”; to `CC1=CC(=Cc2sc3ccccc3[n+]2C)C=C(C)O1`, 5.01 µM (active).
As to `CCc1noc(C)c1C(=O)N1CCCSC1=Nc1ccccc1OC`, the activity change, negative = inhibition is 9.92% [at 8.37 µM].
On to `C=CC[C@@H](CC(=O)NCCO)C(=O)N[C@H](C)COC(=O)[C@@H](CC=C)CC(=O)OC(C)(C)C`, for which the Potency entry was “inactive”.
On to `CCOc1cc(N2CCOCC2)c(OCC)cc1NC(=O)COc1cccc2cccnc12`, for which the Potency is 7.94 µM (active).
The same measure, in the same setting: to `COc1ccc(-c2c(C#Cc3ccsc3)c3cc(-c4ccc(CN5CCOCC5)cc4)ccc3n2C)cc1` belongs “inactive”; to `COc1ccccc1-c1nnc(-c2ccc(F)cc2)o1`, “inactive”.
